A short description of experiment [1]: Nuclear factor erythroid 2-related factor 2/antioxidant responsive element (Nrf2/ARE) small molecule agonists: qHTS cell viability counter screen in human keratinocytes (AID 1919968; active = well fitted curve in the direction sought with a large enough effect in the repeat runs; an effect the other way counts as inactive or inconclusive; note: nearly all actives have a fitted effect of over 55% in size). A digest of the protocol:
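Seed 1,500 KeratinoSens cells per well, then incubate 5 h at 37 C/5% CO2. Add compounds in DMSO and incubate 23 h. Add CellTiter-Fluor, wait 1 h and read fluorescence.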

The nature of experiment [2]: Nuclear factor erythroid 2-related factor 2/antioxidant responsive element (Nrf2/ARE) small molecule agonists: luciferase reporter gene qHTS assay in human keratinocytes (AID 1919969). Note: nearly all actives have a fitted effect of over 35% in size. A general note: In a reporter assay the amount or activity of a reporter protein is the signal.
In experiment [3] the target is Gonadotropin-releasing hormone receptor (Homo sapiens) (UniProt P30968). Kind of experiment: Human gonadotropin-releasing hormone receptor (GnRHR) small molecule agonists, calcium flux assay in GnRHR-HEK293 cells (AID 1920063). Note: nearly all actives have a fitted effect of over 35% in size. Note: potency is the fitted concentration of half-maximal effect. A digest of the protocol:
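Cells: HEK293 stably expressing human GnRHR. Steps: overnight (18 h) culture, 1 h calcium dye loading at 37 C, compound addition, kinetic fluorescence read at 480/540 nm. Each compound tested at 15 concentrations in triplicate.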
On the technique in general: A change in cytosolic calcium serves as a functional read-out for many receptors and channels.

For experiment [4], the target named is KiSS-1 receptor (Homo sapiens) (UniProt Q969F8). Put plainly: Human kisspeptin (KISS1R) small molecule agonists, calcium flux assay in KISS1R-HEK293 cells (AID 1920064; active = well fitted curve in the direction sought with a large enough effect in the repeat runs; an effect the other way counts as inactive or inconclusive). In short, it runs like this: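 Cells plated and incubated 18 h; dye added, 1 h at 37 C; compounds in DMSO pinned in; signal read at 480/540 nm every second for 3 min. Each compound tested at 15 concentrations in triplicate.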
KiSS-1 receptor (Homo sapiens), sequence (Q969F8 whole entry, looked up): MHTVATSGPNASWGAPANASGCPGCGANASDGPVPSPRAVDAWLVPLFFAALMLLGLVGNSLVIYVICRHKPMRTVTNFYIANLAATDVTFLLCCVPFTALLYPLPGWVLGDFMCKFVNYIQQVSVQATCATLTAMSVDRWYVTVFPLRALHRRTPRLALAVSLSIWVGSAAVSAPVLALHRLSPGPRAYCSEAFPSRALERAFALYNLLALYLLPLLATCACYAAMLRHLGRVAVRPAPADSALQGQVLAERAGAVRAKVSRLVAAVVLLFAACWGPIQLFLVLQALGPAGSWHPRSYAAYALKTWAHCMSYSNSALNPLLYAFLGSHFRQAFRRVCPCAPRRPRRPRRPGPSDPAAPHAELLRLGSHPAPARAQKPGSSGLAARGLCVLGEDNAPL

Experiment [5] can be described thus: G protein-coupled receptor (GPCR) small molecule agonists, calcium flux assay: HEK293 wild type cell line counter screen (AID 1920065). A digest of the protocol:
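Counter-screen of the Tox21 10K library for non-specific calcium release: dye-loaded cells received compounds in DMSO and were monitored by kinetic fluorescence (480/540 nm, 3 min). Fifteen concentrations, run in triplicate.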

Experiment [6] in a line: p53 small molecule agonists, cell-based qHTS assay with human liver microsomes (AID 1963577).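 Note: p53 response element beta-lactamase reporter cells with liver microsomes plus NADPH.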 A digest of the protocol:
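Reporter activation was measured by LiveBLAzer fluorescence intensity in p53RE-bla cells, which had been exposed to compounds for 16 h at 37 C alongside 0.5 mg/mL human liver microsomes and 0.5 mg/mL NADPH (final concentrations).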

Experiment [7] can be described thus: p53 small molecule agonists, cell-based qHTS assay with rat liver microsomes (AID 1963578). A digest of the protocol: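 Compound in DMSO added to p53RE-bla cells 5 h post-plating; rat microsomes/NADPH 0.5 mg/mL final; 16 h, 37 C; LiveBLAzer 2 h RT.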
Background: Quantitative high-throughput screening tests each substance at several concentrations.

A short description of experiment [8]: p53 small molecule agonists, cell-based qHTS assay with human liver microsomes: qHTS cell viability counter screen (AID 1963579). Note: nearly all actives have a fitted effect of over 45% in size. In short, it runs like this: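 HLM-supplemented (0.5 mg/mL final) and NADPH-supplemented (0.5 mg/mL final) p53RE-bla cultures, 4,000 cells per well, were dosed with compounds in DMSO for 16 h at 37 C; luminescent ATP detection (CellTiter-Glo, 30 min, room temperature) quantified surviving cells.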

Experiment [9] is described as follows: p53 small molecule agonists, cell-based qHTS assay with rat liver microsomes: qHTS cell viability counter screen (AID 1963580). Note: nearly all actives have a fitted effect of over 45% in size. In short, it runs like this: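 Viability is assessed in parallel with the p53 reporter read: HCT-116 p53RE-bla cells receive compounds plus rat microsomes and NADPH (0.5 mg/mL final apiece), incubate 16 h at 37 C, and then CellTiter-Glo luminescence is recorded.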

Experiment [10] can be described thus: p53 small molecule agonists, cell-based qHTS assay: qHTS cell viability counter screen (AID 1963581). Note: nearly all actives have a fitted effect of over 45% in size. In short, it runs like this: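 Cells: HCT-116 with p53 response element-driven beta-lactamase. Treatment: 16 h, 37 C, compounds in DMSO. Read: CellTiter-Glo luminescence after 30 min RT.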
The nature of experiment [11]: p53 small molecule agonists, cell-based qHTS assay (AID 1963582; active = well fitted activation curve with a large enough effect in the signal ratio in the repeat runs, not every such curve was filed as active; the % refers to the signal ratio). In short, it runs like this:
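Quantitative HTS in p53RE-bla cells: after a 5 h settling period, compounds delivered in DMSO were left on cells for 16 h at 37 C, and reporter induction was measured as fluorescence following 2 h substrate loading.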

Experiment [12] can be described thus: cAMP Responsive Elements (CRE) small molecule agonists, cell-based qHTS assay (AID 1963590). In short, it runs like this: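 Agonist mode qHTS in CRE-bla HEK 293T cells: compounds dosed from DMSO for 3 h at 37 C/5% CO2, followed by LiveBLAzer B/G FRET substrate for 2 h at room temperature.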
A short description of experiment [13]: cAMP Responsive Elements (CRE) small molecule antagonists, cell-based qHTS assay (AID 1963591; active = well fitted inhibition curve with a large enough effect in the signal ratio in the repeat runs, not every such curve was filed as active; the % refers to the signal ratio). In short, it runs like this:
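Antagonist mode: test compounds are co-incubated with the adenylyl cyclase activator NKH477 (0.25 uM final) on CRE-bla HEK293T cells for 3 h at 37 °C, followed by LiveBLAzer substrate loading.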

In experiment [14] the target is Beta-2 adrenergic receptor (Homo sapiens) (UniProt P07550). Put plainly: Adrenergic beta2 receptor (ADRB2) small molecule antagonists, cell-based qHTS assay (AID 1963592). Note: series mostly up to about 92 µM; nearly all actives have a fitted effect of over 50% in size. In short, it runs like this:
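Cells (CHO, stable ADRB2 overexpression) incubated 18-20hr at 37C; compounds added from DMSO; agonist mix (1nM isoproterenol, 100uM IBMX, 25uM Ro-20-1724) added; 0.5hr RT; d2-cAMP and anti-cAMP-cryptate added; 1hr RT; 665/615 nm read.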

The target of experiment [15] is D(2) dopamine receptor (Homo sapiens) (UniProt P14416). Put plainly: Dopamine D2 receptor (DRD2) small molecule antagonists, cell-based qHTS assay (AID 1963595; active = well fitted inhibition curve with a large enough effect in the signal ratio in the repeat runs, with a control signal flat; the % refers to the signal ratio; note: potency is the fitted concentration of half-maximal effect). In short, it runs like this:
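Antagonist mode in DRD2-HEK293 cells: after compound addition with 0.1 mM Ro20-1724, cells received quinpirole (12 nM) and NKH477 (200 nM) for 30 min at room temperature; HTRF cAMP read after 1 h detection.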

The target of experiment [16] is 5-hydroxytryptamine receptor 2A (Homo sapiens) (UniProt P28223). Kind of experiment: 5-hydroxytryptamine receptor 2A (HTR2A) small molecule agonists, cell-based qHTS assay (AID 1963587). Note: nearly all actives have a fitted effect of over 30% in size. A digest of the protocol:
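CHO cells stably expressing human HTR2A, plated 18 h, loaded with calcium dye 1 h at 37 C. Agonist mode: compounds added and intracellular calcium fluorescence recorded kinetically for 2 min at 1 sec intervals.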

For experiment [17], the target named is Muscarinic acetylcholine receptor M1 (Homo sapiens) (UniProt P11229). Put plainly: Cholinergic receptor muscarinic 1 (CHRM1) small molecule antagonists, cell-based qHTS assay (AID 1963588). Note: nearly all actives have a fitted effect of over 40% in size. In short, it runs like this: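 CHRM1-CHO calcium-flux assay, antagonist mode. Cells were seeded 18 h, dye-loaded 1 h at 37 C and given compound for 5 min at RT, then acetylcholine was added at 50nM. FDSS fluorescence was read 3 min; 15 concentrations, three runs.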
Muscarinic acetylcholine receptor M1 (Homo sapiens), sequence (P11229 whole entry, looked up): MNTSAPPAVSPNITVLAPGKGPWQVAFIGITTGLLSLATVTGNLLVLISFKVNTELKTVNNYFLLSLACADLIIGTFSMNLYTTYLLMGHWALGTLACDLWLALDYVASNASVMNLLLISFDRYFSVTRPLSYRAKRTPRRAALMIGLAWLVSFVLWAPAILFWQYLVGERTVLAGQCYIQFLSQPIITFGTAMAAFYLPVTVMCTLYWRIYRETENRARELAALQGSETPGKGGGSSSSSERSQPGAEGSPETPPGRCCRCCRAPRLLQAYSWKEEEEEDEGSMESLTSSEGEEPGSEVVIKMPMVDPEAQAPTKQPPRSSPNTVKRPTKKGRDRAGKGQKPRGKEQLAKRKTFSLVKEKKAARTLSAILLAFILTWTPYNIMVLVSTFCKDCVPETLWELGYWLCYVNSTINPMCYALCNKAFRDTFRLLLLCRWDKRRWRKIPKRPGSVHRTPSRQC

The target is the same in experiment [18]. Put plainly: Cholinergic receptor muscarinic 1 (CHRM1) small molecule agonists, cell-based qHTS assay (AID 1963589). Note: nearly all actives have a fitted effect of over 35% in size. In short, it runs like this:
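Agonist-mode qHTS in CHO cells stably carrying human muscarinic M1. Intracellular calcium is tracked by fluorescence every second after compound transfer; each compound runs at 15 concentrations in three independent runs.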

Experiment [19] addresses Beta-2 adrenergic receptor (Homo sapiens) (UniProt P07550). Kind of experiment: Adrenergic beta2 receptor (ADRB2) small molecule agonists, cell-based qHTS assay (AID 1963593).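 Note: CHO cells stably overexpressing human ADRB2.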 A digest of the protocol:
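CHO cells stably over-expressing ADRB2 were plated overnight at 37C, then dosed with compounds plus a stimulation mix containing 100uM IBMX and 25uM Ro-20-1724 for 0.5hr at room temperature. cAMP was measured by HTRF competition, 1hr.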

Experiment [20] addresses D(2) dopamine receptor (Homo sapiens) (UniProt P14416). Kind of experiment: Dopamine D2 receptor (DRD2) small molecule agonists, cell-based qHTS assay (AID 1963594). Note: nearly all actives have a fitted effect of over 35% in size. A digest of the protocol:
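HEK293 cells stably expressing human DRD2, pre-treated with PDE inhibitor Ro20-1724 (0.1 mM final) and compound 10 min at room temperature, then stimulated with NKH477 (200nM […]) for 30 min. cAMP read by HTRF (665/620 nm).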

A number with no mark means an inactive call. Inconclusive results are not listed. Active and inactive are the calls of the source. Unless noted, calls come from the whole dose curve.
% is set by controls: 0 for no effect and ±100 for the full control effect.

Gonadotropin-releasing hormone receptor (Homo sapiens), sequence (P30968 whole entry, looked up): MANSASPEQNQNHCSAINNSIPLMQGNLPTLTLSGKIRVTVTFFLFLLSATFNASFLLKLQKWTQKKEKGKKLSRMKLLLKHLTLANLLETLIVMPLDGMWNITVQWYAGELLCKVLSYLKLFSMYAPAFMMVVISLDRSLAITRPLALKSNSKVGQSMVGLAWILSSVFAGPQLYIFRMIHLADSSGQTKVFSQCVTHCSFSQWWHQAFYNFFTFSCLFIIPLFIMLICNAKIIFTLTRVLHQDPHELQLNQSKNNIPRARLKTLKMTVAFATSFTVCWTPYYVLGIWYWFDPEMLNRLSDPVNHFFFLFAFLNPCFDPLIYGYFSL
D(2) dopamine receptor (Homo sapiens), sequence (P14416 whole entry, looked up): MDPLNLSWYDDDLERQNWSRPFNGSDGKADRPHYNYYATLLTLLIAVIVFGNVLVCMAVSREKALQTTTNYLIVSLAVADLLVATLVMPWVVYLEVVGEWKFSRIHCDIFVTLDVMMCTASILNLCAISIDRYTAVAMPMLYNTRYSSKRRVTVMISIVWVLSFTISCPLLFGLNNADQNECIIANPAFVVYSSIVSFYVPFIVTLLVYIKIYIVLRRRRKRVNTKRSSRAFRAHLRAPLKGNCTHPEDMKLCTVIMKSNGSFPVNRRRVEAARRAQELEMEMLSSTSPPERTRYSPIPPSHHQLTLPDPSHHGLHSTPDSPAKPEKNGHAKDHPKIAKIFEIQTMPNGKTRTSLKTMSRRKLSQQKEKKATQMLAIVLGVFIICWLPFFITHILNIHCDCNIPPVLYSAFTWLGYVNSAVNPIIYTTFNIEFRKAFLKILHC
Beta-2 adrenergic receptor (Homo sapiens), sequence (P07550 whole entry, looked up): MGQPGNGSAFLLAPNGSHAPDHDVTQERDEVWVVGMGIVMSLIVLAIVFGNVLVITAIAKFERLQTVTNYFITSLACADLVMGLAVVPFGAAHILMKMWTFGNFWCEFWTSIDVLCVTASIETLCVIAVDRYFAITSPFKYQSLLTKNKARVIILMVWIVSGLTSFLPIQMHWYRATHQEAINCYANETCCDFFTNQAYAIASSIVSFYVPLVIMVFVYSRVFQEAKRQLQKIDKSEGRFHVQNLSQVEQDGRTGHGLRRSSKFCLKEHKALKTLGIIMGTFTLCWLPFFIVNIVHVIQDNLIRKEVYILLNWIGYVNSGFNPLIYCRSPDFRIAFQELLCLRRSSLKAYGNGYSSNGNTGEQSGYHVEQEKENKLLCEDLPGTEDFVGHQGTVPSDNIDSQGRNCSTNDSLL
5-hydroxytryptamine receptor 2A (Homo sapiens), sequence (P28223 whole entry, looked up): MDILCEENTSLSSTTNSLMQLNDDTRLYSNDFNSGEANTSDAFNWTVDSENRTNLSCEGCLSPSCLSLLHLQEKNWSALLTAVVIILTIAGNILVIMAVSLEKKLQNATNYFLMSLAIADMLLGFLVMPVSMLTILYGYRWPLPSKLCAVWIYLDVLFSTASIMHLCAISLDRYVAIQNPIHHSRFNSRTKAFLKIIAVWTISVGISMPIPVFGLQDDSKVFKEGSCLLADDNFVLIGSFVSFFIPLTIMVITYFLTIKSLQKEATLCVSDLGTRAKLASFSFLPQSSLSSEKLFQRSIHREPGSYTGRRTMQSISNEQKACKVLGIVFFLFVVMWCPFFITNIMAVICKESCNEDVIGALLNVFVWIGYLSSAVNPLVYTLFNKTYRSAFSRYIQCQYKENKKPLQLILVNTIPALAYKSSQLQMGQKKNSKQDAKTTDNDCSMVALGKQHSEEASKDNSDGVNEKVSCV

In the case of `C[C@@H]1C[C@H]2[C@@H]3CCC4=CC(=O)C=C[C@]4(C)[C@@]3(F)[C@@H](O)C[C@]2(C)[C@H]1C(=O)CO`, the Potency entry in experiment [1], in experiment [2], in [3], in [6], in experiment [7] and in experiment [8] was “inactive” each time. Moreover, the Potency entry in experiment [9], in experiment [10], in experiment [11], in [12], in experiment [13] and in [14] was “inactive” throughout. The Potency entry in experiment [15] was “inactive”. Also, the outcome in [4] and in [5] was inactive.
Turning to `Cc1ccnc(NS(=O)(=O)c2ccc(N)cc2)n1`, the Potency entry in experiment [1], in experiment [2], in [3], in experiment [6], in experiment [7] and in experiment [8] was “inactive” throughout. The Potency entry in experiment [9], in [10], in experiment [11], in experiment [12], in [13] and in experiment [14] was “inactive” throughout. In addition, in [15], the Potency entry is “inactive”. Also, the result in experiment [4] and in experiment [5] was inactive.
Turning to `BrC/C=C/CBr`, the activity change, negative = cytotoxicity in [1] was -3.14% [at 19 µM]; in experiment [8], -4.11% [at 13.5 µM]; in [9], -2.57% [at 13.5 µM]; in experiment [10] it was -2.07% [at 13.5 µM]. For the same compound, the activity, positive = activation in [2] is -2.5% [at 19 µM]. The activity change in experiment [3] is 0.305% [at 11.8 µM, active compounds read high]. In addition, the activation in [4] is -0.639% [at 15.8 µM]; in experiment [5] it was 0.681% [at 11.8 µM]; in experiment [6], -4.84% [at 13.5 µM]; in [7] it was -1.81% [at 13.6 µM]; in experiment [16] it was -0.944% [at 15.9 µM]; in experiment [18] it was 1.37% [at 15.8 µM]. Besides, the figures for the activation in experiment [12] and in experiment [20] were -0.306% [at 19 µM] and -0.205% [at 19 µM], respectively. In addition, the activity, negative = inhibition in experiment [17] is -3.79% [at 12.6 µM]. The activity change, negative = inhibition in experiment [13] is -2.76% [at 18.9 µM]; in [14], -26% [at 19 µM]; in experiment [15], 7.87% [at 18.9 µM]. The Potency entry in [19] is “inactive”.
`CC(C)(C)NCC(O)c1cc(O)cc(O)c1` (configuration not stated): the Potency entry in experiment [1], in experiment [2], in experiment [6], in [7], in [8] and in [9] was “inactive” each time. For the same compound, the Potency result in experiment [10], in experiment [11], in experiment [13] and in [20] was “inactive” in each case. The Potency was 0.268 µM (active) in experiment [3] and 10.6 µM (active) in experiment [15]. For the same compound, the result in experiment [4] and in [5] was inactive.
As for `O=C(O)Cc1ccc(-c2ccccc2)cc1`, the Potency entry in [1], in experiment [2], in experiment [3], in [6], in [7] and in [8] was “inactive” in each case. For the same compound, the Potency entry in experiment [9], in experiment [10], in experiment [11], in experiment [14], in [20] and in experiment [15] was “inactive” in each case. For the same compound, the result in experiment [4] and in experiment [5] was inactive.
Take `CCn1cc(C(=O)O)c(=O)c2cc(F)c(N3CCNCC3)nc21`: the Potency result in [1], in experiment [2], in [3], in [6], in experiment [7] and in experiment [8] was “inactive” throughout. Besides, the Potency entry in experiment [9], in [10], in [11], in [12], in experiment [13] and in experiment [20] was “inactive” throughout. The Potency entry in [15] was “inactive”. The result in experiment [4] and in experiment [5] was inactive.
`CN1C[C@@H]2C[C@H]1CN2c1cc2c(cc1F)c(=O)c(C(=O)O)cn2C1CC1`: the activity change, negative = cytotoxicity in experiment [1] is -0.599% [at 19 µM]; in [8] it was 13.7% [at 13.5 µM]; in experiment [9], 4.47% [at 13.5 µM]; in experiment [10], 10.7% [at 13.5 µM]. Further, in experiment [2], the activity, positive = activation was -6.17% [at 19 µM]. Further, the activity change in experiment [3] was -0.0937% [at 11.8 µM, active compounds read high]. For the same compound, the activation in experiment [4] is -1.39% [at 15.8 µM]; in experiment [5] it was 0.573% [at 11.8 µM]; in experiment [6] it was 9.29% [at 13.5 µM]; in [7], 1.2% [at 13.6 µM]; in [11], 6.22% [at 13.5 µM]; in experiment [20] it was 2.8% [at 19 µM]. The activity change, negative = inhibition in [13] is 13.7% [at 18.9 µM]; in experiment [14], -1.81% [at 19 µM]; in [15] it was -0.654% [at 18.9 µM].
As for `CCOC(=O)C1=C(C)NC(C)=C(C(=O)OC)C1c1cccc([N+](=O)[O-])c1` (configuration not stated), the Potency result in experiment [1], in experiment [2], in [3], in [6], in experiment [7] and in experiment [8] was “inactive” each time. Besides, the Potency entry in [9], in experiment [10], in experiment [11], in experiment [12], in experiment [13] and in experiment [14] was “inactive” throughout. In addition, the Potency entry in experiment [15] was “inactive”. Also, the outcome in [4] and in experiment [5] was inactive.

Source of the values: PubChem BioAssay (Tox21).
